Measurements published in the antibiotic and cytotoxicity screens of Wong et al. (2023).
The campaign covered roughly 39,000 compounds. About 3,300 (8.5%) were called active. Only a selection was taken, and actives are over-represented in it overall.

system: HepG2; test: cytotoxicity call (relative viability < 0.9); details: 10 µM

SMILES	cytotoxicity call
Cc1ccc(S(=O)(=O)Nc2ccc3c(c2)C(=O)N(C)[C@H]2CC[C@@H](CC(=O)NCCc4ccncc4)O[C@@H]2CO3)cc1	inactive
C[C@H](CO)N1C[C@H](C)[C@H](CN(C)C(=O)Nc2cccc3ccccc23)Oc2c(NC(=O)c3nc4ccccc4s3)cccc2C1=O	inactive
C[C@@H]1CN([C@@H](C)CO)C(=O)c2cc(NC(=O)C3CC3)ccc2O[C@@H]1CN(C)C(=O)Nc1ccc2c(c1)OCO2	inactive
C[C@@H]1CCCCO[C@@H](CN(C)C(=O)Nc2ccc(C(F)(F)F)cc2)[C@H](C)CN([C@H](C)CO)C(=O)c2cc(NS(=O)(=O)c3ccccc3)ccc2O1	active
COc1ccc(NC(=O)Nc2ccc3c(c2)[C@@H]2C[C@@H](CC(=O)NCC(F)(F)F)O[C@@H](CO)[C@@H]2O3)cc1	inactive
C[C@@H]1CN([C@@H](C)CO)C(=O)c2cc(C#CCN(C)C)cnc2O[C@@H]1CN(C)C(=O)Nc1cc(F)ccc1F	inactive
C[C@H]1CN([C@@H](C)CO)C(=O)c2cccc(NC(=O)c3ccncc3)c2O[C@H]1CN(C)Cc1ccncc1	inactive
COc1ccc2c3c(n(c2c1)C)[C@H](CO)N(C[C@]13CN(Cc2ccncc2)C1)C(=O)CN1CCOCC1	inactive
C[C@H]1CN([C@@H](C)CO)C(=O)Cc2cc(NC(=O)Nc3ccc4c(c3)OCO4)ccc2O[C@H]1CN(C)Cc1ccc(C(=O)Nc2ccccc2N)cc1	active
Nc1ncccc1-c1nc2ccc(-c3ccccc3)nc2n1-c1ccc(C2(N)CCC2)cc1	active
C[C@H](CO)N1C[C@H](C)[C@H](CN(C)C(=O)Nc2cccc3ccccc23)Oc2ccc(NC(=O)C3CCCCC3)cc2CC1=O	active
C[C@@H]1CN([C@@H](C)CO)C(=O)c2cc(NC(=O)Nc3ccccc3)ccc2O[C@H]1CN(C)Cc1ccc(-c2ccccc2)cc1	active
C[C@@H]1CN([C@@H](C)CO)C(=O)c2cc(NC(=O)CCC(F)(F)F)ccc2O[C@@H](C)CCCCO[C@@H]1CN(C)CC1CCCCC1	inactive
C[C@@H]1CN([C@@H](C)CO)C(=O)c2cc(NC(=O)NC3CCCCC3)ccc2O[C@H]1CN(C)Cc1ccc(C(F)(F)F)cc1	inactive
C[C@H](CO)N1C[C@H](C)[C@@H](CN(C)Cc2ccccc2)Oc2ccc(NC(=O)CCCN(C)C)cc2CC1=O	inactive
C[C@H](CO)N1C[C@H](C)[C@@H](CN(C)S(=O)(=O)c2cccs2)Oc2ccc(NS(C)(=O)=O)cc2CC1=O	inactive
Nc1ncnc2[nH]cnc12	inactive
C[C@@H]1CCCCO[C@@H](CN(C)CC2CCCCC2)[C@H](C)CN([C@@H](C)CO)C(=O)c2cc(NC(=O)NC3CCCCC3)ccc2O1	inactive
COc1ccc(-c2cnc3c(c2)C(=O)N([C@H](C)CO)C[C@H](C)[C@@H](CN(C)C(=O)Cc2ccncc2)O3)cc1	inactive
C[C@@H]1CN([C@@H](C)CO)C(=O)CCCn2cc(nn2)CO[C@@H]1CN(C)C(=O)C1CC1	inactive
Cc1noc(C)c1NC(=O)Nc1ccc2c(c1)C(=O)N([C@H](C)CO)C[C@@H](C)[C@H](CN(C)Cc1ccccc1)OCCCC[C@@H](C)O2	inactive
Cl.Cl.N=C(NCCCCCCNC(=N)NC(=N)Nc1ccc(Cl)cc1)NC(=N)Nc1ccc(Cl)cc1	active

SMILES	cytotoxicity call
C[C@@H]1CCCCO[C@H](CN(C)C(=O)c2ccccc2)[C@@H](C)CN([C@@H](C)CO)C(=O)c2cc(NC(=O)Nc3ccc4c(c3)OCO4)ccc2O1	inactive
C[C@@H]1CCCCO[C@H](CN(C)Cc2ccc(C(F)(F)F)cc2)[C@@H](C)CN([C@H](C)CO)C(=O)c2cc(NC(=O)Nc3ccc(F)cc3)ccc2O1	inactive
C[C@@H]1CN([C@@H](C)CO)C(=O)Cc2cc(NC(=O)CCC(F)(F)F)ccc2O[C@H]1CN(C)Cc1ccc(-c2ccccc2)cc1	inactive
C[C@H](CO)N1C[C@H](C)[C@H](CN(C)Cc2ccncc2)Oc2ccc(NC(=O)Nc3ccc(C(F)(F)F)cc3)cc2CC1=O	active
C[C@@H]1CN([C@H](C)CO)C(=O)c2cccc(NC(=O)Nc3cccc4ccccc34)c2O[C@@H]1CN(C)S(=O)(=O)c1ccccc1	inactive
O=C1O[C@@H](c2ccccc2)[C@@H](c2ccccc2)N2[C@@H](c3ccc(OCCO)cc3)[C@]3(C(=O)Nc4ccc(C#CC5=CCCCC5)cc43)[C@@H](C(=O)N3CCCCCCC3)[C@H]12	active
C[C@@H]1CN([C@H](C)CO)C(=O)c2cccc(NS(C)(=O)=O)c2O[C@@H]1CN(C)Cc1ccc2c(c1)OCO2	inactive
C[C@H](CO)N1C[C@H](C)[C@@H](CN(C)Cc2ccc(-c3ccccc3)cc2)Oc2c(NC(=O)CCCCCC(=O)Nc3ccccc3N)cccc2C1=O	active
C[C@@H]1CN([C@@H](C)CO)C(=O)Cc2cc(NC(=O)Nc3ccccc3)ccc2O[C@H]1CN(C)Cc1ccc(C(F)(F)F)cc1	active
O=C(C[C@@H]1C[C@H]2c3cc(NC(=O)C4CCOCC4)ccc3O[C@H]2[C@@H](CO)O1)NCCN1CCCCC1	inactive
Cc1noc(C)c1NC(=O)Nc1ccc2c(c1)C(=O)N([C@H](C)CO)C[C@@H](C)[C@H](CN(C)Cc1ccc(Cl)c(Cl)c1)OCCCC[C@@H](C)O2	inactive
C[C@@H]1CN([C@H](C)CO)C(=O)c2cc(NC(=O)Nc3ccc(F)cc3)ccc2O[C@@H](C)CCCCO[C@H]1CN(C)S(=O)(=O)c1ccccc1	inactive
C[C@@H]1CN([C@@H](C)CO)C(=O)c2cc(NC(=O)Cc3ccccc3)ccc2O[C@@H]1CN(C)Cc1ccc(-c2ccccc2)cc1	active
Cc1cc(-c2cc[nH]n2)c(C)s1	inactive
C[C@@H]1CCCCO[C@H](CN(C)C(=O)Nc2cccc3ccccc23)[C@@H](C)CN([C@@H](C)CO)C(=O)c2cc(NC(=O)Cc3ccccc3)ccc2O1	inactive
Cn1c(=O)c2c(nc(S(C)(=O)=O)n2C)n(C)c1=O	active
CC(C)NC(=O)N(C)C[C@H]1OCCCC[C@H](C)Oc2ccc(NC(=O)Nc3ccccc3)cc2C(=O)N([C@H](C)CO)C[C@@H]1C	inactive
C[C@@H]1CCCCO[C@@H](CN(C)CC2CCCCC2)[C@@H](C)CN([C@H](C)CO)C(=O)c2cc(NC(=O)Cc3ccccc3)ccc2O1	inactive
C[C@@H]1O[C@@H](O)[C@H](O)[C@H](O)[C@H]1O	inactive
NC1(C#Cc2cncc(C(=O)N3CCOCC3)c2)CCCCC1	inactive
COc1ccc(CN(C)C[C@H]2OCCCC[C@@H](C)Oc3ccc(NC(=O)Nc4ccc(OC)cc4)cc3C(=O)N([C@@H](C)CO)C[C@@H]2C)cc1	inactive
COc1cccc(NC(=O)N2C[C@@H](O)COC[C@H]3O[C@H](CC(=O)NC4Cc5ccccc5C4)CC[C@@H]32)c1	inactive

SMILES	cytotoxicity call
Cc1ccc(S(=O)(=O)Nc2ccc3c(c2)C(=O)N([C@@H](C)CO)C[C@H](C)[C@@H](CN(C)C(=O)Nc2ccccc2)OCCCC[C@H](C)O3)cc1	active
Cc1ccc(S(=O)(=O)Nc2cccc3c2O[C@H](CN(C)Cc2ccc(-c4ccccc4)cc2)[C@@H](C)CN([C@@H](C)CO)C3=O)cc1	inactive
COCC(=O)N1C[C@H](C)[C@@H](OC)CN(C)C(=O)c2cc(NC(=O)Nc3ccccc3)ccc2OC[C@H]1C	inactive
C[C@@H]1CCCCO[C@@H](CN(C)C(=O)Nc2cccc3ccccc23)[C@H](C)CN([C@@H](C)CO)C(=O)c2cc(NC(=O)Nc3ccc(F)cc3)ccc2O1	inactive
COc1ccc([Si](C)(C)[C@H]2[C@H](CCn3cc([C@H](O)c4ccccc4)nn3)O[C@@]3(C(=O)N(C)c4c(Br)cc(C)cc43)[C@@H]2C)cc1	active
COc1ccc(S(=O)(=O)N(C)C[C@H]2Oc3ccc(NC(=O)CCC(F)(F)F)cc3CC(=O)N([C@@H](C)CO)C[C@H]2C)cc1	inactive
C=CCN1C(=O)[C@@]2(O[C@@H](CCn3cc(CCO)nn3)[C@H]([Si](C)(C)c3ccc(OC)cc3)[C@H]2C)c2cc(N3CCC3=O)ccc21	inactive
C[C@@H]1CN([C@H](C)CO)C(=O)c2cc(NC(=O)Cc3ccccc3)ccc2O[C@@H](C)CCCCO[C@H]1CN(C)S(=O)(=O)c1ccc(Cl)cc1	inactive
CC(C)C[C@@H](N)C(=O)N[C@H]1C(=O)N[C@@H](CC(N)=O)C(=O)N[C@H]2C(=O)N[C@H]3C(=O)N[C@H](C(=O)N[C@H](C(=O)O)c4cc(O)cc(O)c4-c4cc3ccc4O)[C@H](O)c3ccc(c(Cl)c3)Oc3cc2cc(c3O[C@@H]2O[C@H](CO)[C@@H](O)[C@H](O)[C@H]2O[C@H]2C[C@](C)(N)[C@H](O)[C@H](C)O2)Oc2ccc(cc2Cl)[C@H]1O	inactive
COc1ccc(S(=O)(=O)N(C)C[C@@H]2Oc3ccc(NC(=O)Nc4cccc5ccccc45)cc3C(=O)N([C@@H](C)CO)C[C@H]2C)cc1	inactive
C[C@@H]1CCCCO[C@H](CN(C)S(C)(=O)=O)[C@@H](C)CN([C@H](C)CO)C(=O)c2cc(NC(=O)Nc3ccc(C(F)(F)F)cc3)ccc2O1	inactive
C[C@H](CO)N1C[C@H](C)[C@@H](CN(C)Cc2ccncc2)Oc2ccc(NC(=O)Cn3cnnn3)cc2C1=O	inactive
COc1ccc(NC(=O)Nc2ccc3c(c2)C(=O)N([C@H](C)CO)C[C@@H](C)[C@H](CN(C)S(C)(=O)=O)O3)cc1	active
C[C@@H]1CCCCO[C@H](CN(C)C(=O)CCC(F)(F)F)[C@H](C)CN([C@@H](C)CO)C(=O)c2cc(NS(=O)(=O)c3ccccc3)ccc2O1	inactive
C[C@@H]1CN([C@@H](C)CO)S(=O)(=O)c2ccc(C#Cc3cccnc3)cc2O[C@H]1CN(C)C(=O)Nc1ccc2c(c1)OCO2	inactive
C[C@@H]1CN([C@@H](C)CO)C(=O)c2cccc(NC(=O)C3CCOCC3)c2O[C@H]1CN(C)Cc1ccccc1	inactive
C[C@@H]1CN([C@@H](C)CO)C(=O)Cc2cc(NS(=O)(=O)c3ccc(F)cc3)ccc2O[C@H]1CN(C)CC1CC1	inactive
CC(C)NC(=O)Nc1ccc2c(c1)C(=O)N([C@H](C)CO)C[C@H](C)[C@@H](CN(C)Cc1ccc(C(=O)O)cc1)O2	inactive
COC(=O)CCCCCCC(=O)N/N=C/[C@H](O)[C@@H](O)[C@H](O)CO	inactive
C[C@@H]1CCCCO[C@@H](CN(C)C(=O)Nc2ccc(F)cc2)[C@@H](C)CN([C@@H](C)CO)C(=O)c2cc(NC(=O)NC3CCCCC3)ccc2O1	active
C[C@H](CO)N1C[C@H](C)[C@@H](CN(C)Cc2ccc(C(F)(F)F)cc2)Oc2ccc(NC(=O)C3CCCCC3)cc2CC1=O	inactive
CCc1cccc(NC(=O)O[C@H]2[C@H](OC(=O)Nc3ccccc3-c3ccccc3)[C@H](OC(=O)Nc3ccccc3-c3ccccc3)[C@@H](OC)O[C@@H]2CO)c1	inactive
